DT40 TDP1 no CPT: qHTS for Inhibitors of human tyrosyl-DNA phosphodiesterase 1 (TDP1): qHTS in cells in absence of CPT; DT40 Tdp1-/- hTDP1 cells, no CPT, ATP luminescence, 48 h; Potency, µM (titrated, usually from 46.2 µM), actives largely listed as inhibitors; 15% of 420,000 active; note: nearly all actives have a fitted effect of over 55% in size
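A cellular qHTS used chicken DT40 cells lacking endogenous Tdp1 but carrying stably transfected human TDP1. Compounds were applied without camptothecin, and cell growth kinetics were judged by ATP-dependent luminescence after ≥48 hr.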
HT1080NT lethal: qHTS for induction of synthetic lethality in tumor cells producing 2HG: qHTS for the HT-1080-NT fibrosarcoma cell line. 1.6% of 360,000 active. Potency, µM (highest dose often 46.1 µM), usual class: cytotoxic. HT-1080-NT fibrosarcoma viability, CellTiter-Glo ATP luminescence, 48 h;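 note: NT is the 2HG producing partner of a matched IDH1 knockdown line; nearly all actives have a fitted effect of over 55% in size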
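Viability of the 2HG-overproducing fibrosarcoma line after 48 hours of compound exposure at 37 degrees C was determined by luminescence with CellTiter-Glo, and concentration-effect curves were then fitted and categorized.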
HT1080 IDH1KD tx: qHTS for induction of synthetic lethality in tumor cells producing 2HG: qHTS for the HT-1080-IDH1KD cell line | AID 686971, 2013 | HT-1080 IDH1 knockdown viability, ATP luminescence, 48 h | 2% of 360,000 active | Potency, µM (doses to about 46.1 µM), actives largely listed as cytotoxic
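HT-1080-IDH1KD cells (IDH1 knocked down), 750/well in RPMI with 5% FBS, treated with compound 48 h at 37 degrees C. Viability by CellTiter-Glo luminescence, normalised to DMSO and no-cell wells; concentration-response curves classed.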
IL1B secr inh: qHTS for Inhibitors of Inflammasome Signaling: IL-1-beta AlphaLISA Primary Screen | THP-1 LPS/ATP IL-1B secretion, AlphaLISA, 16 h; active compounds read low | activity change, % at 57.5 µM | 4.7% of 360,000 active | AID 743279, 2014; in the data active = activity change below about -50%; inconclusive = mostly about -30% to -49%
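Secreted IL-1B measured by AlphaLISA bead assay after 16 h compound exposure of THP-1 cells; compounds (final up to 57.5 uM) added 1 h before LPS (250 ng/mL) and ATP (1.25 mM) stimulation; lower signal means less secretion.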
TDP1 cell CPT: qHTS for Inhibitors of human tyrosyl-DNA phosphodiesterase 1 (TDP1): qHTS in cells in presence of CPT | chicken DT40 Tdp1-/-;hTDP1 cells + 20 nM CPT, ATP luminescence, 48 h | Potency, µM (titrated, usually from 46.2 µM), hits mostly inhibitors | 12% of 420,000 active; note: nearly all actives have a fitted effect of over 55% in size
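Chicken DT40 Tdp1-/- cells complemented with human TDP1, 400 cells/well, exposed to compounds plus 20 nM camptothecin for at least 48 h at 37 C; viability read as ATP content by CellTiter-Glo luminescence.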
Large screens that a line does not name were inactive. This is a sample that favours compounds with a hit; in the whole collection about 19% have one here. Unless noted, calls come from the whole dose curve; as a rule, active = well fitted curve in the direction sought with a large enough effect; inconclusive = small, poorly fitted or top-dose-only effect, or another doubt; inactive = no such curve, though single readings can be large; an effect the other way counts as inactive or inconclusive.

CCCn1c(=O)c2sccc2n2c(CCCC(=O)Nc3cccc(CC)c3)nnc12	DT40 TDP1 no CPT inconclusive, TDP1 cell CPT 23.1µM (no result: HT1080NT lethal, HT1080 IDH1KD tx, IL1B secr inh)
COc1ccc(CNC(=O)Cc2c(C)c3c(cc(C)c4c(C)coc43)oc2=O)cc1	none (no result: HT1080NT lethal, HT1080 IDH1KD tx, IL1B secr inh)
COc1ccc(/C=C2/SC(=S)N(NS(=O)(=O)c3ccc(C)cc3)C2=O)cc1	IL1B secr inh -56.4
C[n+]1cccc2cccc([O-])c21	none
COC(=O)c1ccccc1NC(=O)C1CC=CCC1C(=O)O (stereo not drawn)	DT40 TDP1 no CPT inconclusive
COc1cc2c(cc1NC(=S)NC(=O)c1c(OC)cccc1OC)oc1ccccc12	DT40 TDP1 no CPT inconclusive, TDP1 cell CPT inconclusive
NC(=O)c1cccc(-c2ccnc3c2CC(C(=O)Nc2ccccc2)O3)c1 (stereo not drawn)	none
Cc1ccc(CCCOC(=O)CN2CCCCC2)cc1	none
O=C(NCCn1cc(SCc2ccccc2F)c2ccccc21)c1c(F)cccc1F	DT40 TDP1 no CPT 23µM, IL1B secr inh inconclusive, TDP1 cell CPT inconclusive
CC(=O)Nc1ccc(NC(=O)CSc2nccn2Cc2ccccc2)cc1	DT40 TDP1 no CPT inconclusive, TDP1 cell CPT inconclusive
CC(=O)CCSc1ncnc2sc(-c3ccccc3)cc12	DT40 TDP1 no CPT inconclusive, IL1B secr inh -91, TDP1 cell CPT inconclusive
Cc1cc(C(=O)COc2cccnc2[N+](=O)[O-])c(C)n1Cc1ccco1	DT40 TDP1 no CPT 26µM, HT1080NT lethal inconclusive, HT1080 IDH1KD tx 21µM, TDP1 cell CPT inconclusive
CC(C)(C)c1ccc(C(=O)NCC(c2cccs2)S(=O)(=O)c2ccc(F)cc2)cc1 (stereo not drawn)	DT40 TDP1 no CPT 21µM, TDP1 cell CPT 18µM (no result: HT1080NT lethal, HT1080 IDH1KD tx, IL1B secr inh)
O=C(NCCCn1ccnc1)c1cc2cc([N+](=O)[O-])ccc2oc1=O	DT40 TDP1 no CPT inconclusive, TDP1 cell CPT inconclusive
O=C(N/N=C/C=N/NC(=O)c1ccco1)c1ccco1	none
CCN(c1cccc(C)c1)S(=O)(=O)c1cc(Br)cc2c1N(C(C)=O)C(C)C2 (stereo not drawn)	DT40 TDP1 no CPT 21µM, TDP1 cell CPT 23µM (no result: HT1080NT lethal, HT1080 IDH1KD tx, IL1B secr inh)
Cc1ccc2nc(-c3cccc(Br)c3)c(Cc3ccccc3)n2c1	DT40 TDP1 no CPT inconclusive, HT1080NT lethal inconclusive, TDP1 cell CPT 25.9µM
CCCCN(Cc1cc2cc(OC)ccc2[nH]c1=O)C(=O)c1ccco1	DT40 TDP1 no CPT inconclusive, TDP1 cell CPT inconclusive
Cc1cc(NC(=O)CSc2nnc(-c3cccnc3)n2Cc2ccccc2)no1	none
CC(C)C(c1nnnn1C1CCCC1)N1c2ccccc2CC1C (stereo not drawn)	DT40 TDP1 no CPT 13µM, TDP1 cell CPT 21µM
COc1ccc(N2CCN(Cc3nc4c(c(=O)n(C)c(=O)n4C)n3CC(C)=O)CC2)cc1	DT40 TDP1 no CPT 23µM, TDP1 cell CPT 13µM
COc1ccc(-c2noc(N3CCC(C(=O)Nc4cc(OC)c(OC)c(OC)c4)CC3)n2)cc1	none
c1ccc(CCn2nnc3ccccc32)cc1	DT40 TDP1 no CPT inconclusive, TDP1 cell CPT inconclusive
CCOC(=O)c1c(C)oc2cc(Br)c(OC)cc12	none
Clc1ccccc1-c1cncnc1NCCN1CCOCC1	DT40 TDP1 no CPT 3.7µM, TDP1 cell CPT 3.3µM (no result: HT1080NT lethal, HT1080 IDH1KD tx, IL1B secr inh)
O=C(Nc1ccc(N2CCN(C(=O)c3cccs3)CC2)c(Cl)c1)c1ccco1	DT40 TDP1 no CPT 15µM, HT1080 IDH1KD tx inconclusive, IL1B secr inh inconclusive, TDP1 cell CPT inconclusive
COC(=O)c1ccc(Oc2ccc3nnc(C)n3n2)cc1	none
Cc1ccc(OCC(=O)Nc2ccncc2)cc1C	DT40 TDP1 no CPT inconclusive, TDP1 cell CPT inconclusive
CC(=C/c1ccccc1)/C=N/NC(=O)c1cccs1	DT40 TDP1 no CPT 5.2µM (no result: IL1B secr inh)
CN(C)S(=O)(=O)c1cccc(NC(=S)N/N=C/c2cc(Br)ccc2O)c1	DT40 TDP1 no CPT 3.7µM, HT1080NT lethal inconclusive, HT1080 IDH1KD tx inconclusive, IL1B secr inh -73, TDP1 cell CPT 2.6µM
N#CCSc1nnc(COc2cccc3ccccc23)n1-c1ccccc1	DT40 TDP1 no CPT 21µM, HT1080NT lethal inconclusive, HT1080 IDH1KD tx inconclusive, IL1B secr inh -68, TDP1 cell CPT 16µM
CC(C)CCNC(=O)C(=O)Nc1cc2c3c(c1)CCC(=O)N3CCC2	none
Cc1ccc(/C=N/NC(=O)c2ccccn2)s1	DT40 TDP1 no CPT inconclusive, TDP1 cell CPT inconclusive
COCCN(C(=O)COC(=O)c1ccc2ccccc2c1)c1c(N)n(Cc2ccccc2)c(=O)[nH]c1=O	none
O=C(NC12CC3CC(CC(C3)C1)C2)OCCNC1CCCCC1	DT40 TDP1 no CPT inconclusive
Cc1ccc(-n2c(C)cc(C(=O)COc3cccnc3[N+](=O)[O-])c2C)cc1	DT40 TDP1 no CPT 10µM, TDP1 cell CPT 18µM
O=C(COC(=O)c1ccc(Cl)nc1)NNC(=O)c1ccc(Cl)cc1	none
COc1cc2c(cc1NC(=O)/C=C/c1cc(OC)c(OC)c(OC)c1)oc1ccccc12	DT40 TDP1 no CPT 15µM, TDP1 cell CPT 21µM
COc1cc(C(=O)NCC(=O)N/N=C/c2c(C)[nH]c3ccccc23)cc(OC)c1OC	DT40 TDP1 no CPT 26µM, TDP1 cell CPT inconclusive
CC1=NC(=O)C(N=Nc2ccccc2C(=O)O)N1c1ccccc1 (stereo not drawn)	DT40 TDP1 no CPT 13µM, TDP1 cell CPT 7.31µM
S=c1[nH]nc(Cc2ccccc2)n1Cc1ccco1	HT1080NT lethal 35µM, HT1080 IDH1KD tx inconclusive
CC1CCN(C(=O)CSc2nnc3ccc(-c4cccnc4)nn23)CC1	IL1B secr inh -57
Cc1ccc(NC2=CC(=O)CC(c3ccccc3)C2)cc1 (stereo not drawn)	DT40 TDP1 no CPT 3.7µM, HT1080NT lethal 2.9µM, HT1080 IDH1KD tx 2.9µM, TDP1 cell CPT 2.9µM
CC(C)(C)C1=CC(=O)C(N2CCOCC2)=CC1=O	DT40 TDP1 no CPT 21µM, TDP1 cell CPT 7.3µM
OC1(c2ccc(Br)cc2)CCNCC1	HT1080NT lethal 22µM, HT1080 IDH1KD tx inconclusive, IL1B secr inh inconclusive, TDP1 cell CPT inconclusive
C=CCN1CCN(c2nc3ccccc3nc2C#N)CC1	DT40 TDP1 no CPT inconclusive (no result: HT1080NT lethal, HT1080 IDH1KD tx, IL1B secr inh)
CCOC(=O)C1CCCN(C(=O)c2sc(-c3ccccc3)nc2C)CC1 (stereo not drawn)	DT40 TDP1 no CPT 15µM, HT1080NT lethal inconclusive, TDP1 cell CPT inconclusive

Screens (PubChem)
